# From PubChem
# A selection: hits, their analogues and other compounds. The true share with any hit is near 7.3%.
# Luc counter: Counterscreen for Luciferase (Kinase-Glo TM) Inhibition | Luciferin 4-monooxygenase (Photuris pensylvanica), Q27757 | 0.28% of 200,000 active | Potency, µM (series often up to 38.3 µM), for the others: at the highest dose activity change, negative = inhibition, usual class: inhibitors | Kinase-Glo luciferase, ATP luminescence, 8 min; also: % is scaled to controls: 0 for no effect and ±100 for the full control effect; nearly all actives have a fitted effect of over 60% in size
#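 Luminescence was the read-out, taken after 8-minute incubation at ambient temperature. Luciferase turned over luciferin with 10 uM ATP in imidazole pH 7.2 buffer containing KCl, MgCl2, Tween 20 and BSA.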
# SMN2 splice up: qHTS Assay for Enhancers of SMN2 Splice Variant Expression. HEK293 SMN2-luciferase splicing reporter, luminescence, 30-36 h. Potency, µM (highest dose often 46.1 µM), without a hit: at the top dose activity change, positive = activation, hits mostly activators. 2.8% of 210,000 active. AID 1458, 2008; also: % of control where 0% means no effect; nearly all actives have a fitted effect of over 55% in size
#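 qHTS luciferase splicing reporter: luminescence rises when SMN2 exon 7 is included in transfected HEK293 cells. Compound exposure lasted 30-36 h at 37C, with 4.5 mM final sodium butyrate as control, followed by a ONE-Glo read.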
# Rab9 promoter act: qHTS Assay for Rab9 Promoter Activators | 2.8% of 320,000 active | Potency, µM (highest dose often 9.22 µM), for inactives: at the top dose activation, negative = inhibition, usual class: activators | Huh7 Rab9 promoter-luciferase reporter, luminescence, 24 h; also: % of control where 0% means no effect; nearly all actives have a fitted effect of over 60% in size
#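 Huh7 cells stably carrying Rab9 promoter–luciferase reporter, plated 1500 cells/well, compound added after 2 h and incubated 24 h at 37 °C; luciferase luminescence then read after 10 min with detection reagent.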
# NPC1 prom act: qHTS Assay for NPC1 Promoter Activators; Huh7 NPC1 promoter luciferase reporter, 24 h; Potency, µM (series often up to 9.22 µM), for the others: at the top dose activation, most hits filed as activators; 2.4% of 320,000 active; also: % of control where 0% means no effect; nearly all actives have a fitted effect of over 60% in size
#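 NPC1 promoter–luciferase Huh7 cells; 24 h compound; luminescence.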
# FLuc modulator: qHTS profiling assay for firefly luciferase inhibitor/activator using purifed enzyme and Km concentrations of substrates (counterscreen for miR-21 project); Luciferin 4-monooxygenase (Photinus pyralis), P08659; purified FLuc, Km substrates, luminescence inhibition; Potency, µM (top dose mostly 57.5 µM), inactives show top-dose activity change, negative = inhibition, hits mostly inhibitors; 6.9% of 360,000 active;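 also: plate controls were vehicle for no effect and reference inhibitor for full effect; nearly all actives have a fitted effect of over 55% in size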
# Target sequence (P08659 whole entry, looked up): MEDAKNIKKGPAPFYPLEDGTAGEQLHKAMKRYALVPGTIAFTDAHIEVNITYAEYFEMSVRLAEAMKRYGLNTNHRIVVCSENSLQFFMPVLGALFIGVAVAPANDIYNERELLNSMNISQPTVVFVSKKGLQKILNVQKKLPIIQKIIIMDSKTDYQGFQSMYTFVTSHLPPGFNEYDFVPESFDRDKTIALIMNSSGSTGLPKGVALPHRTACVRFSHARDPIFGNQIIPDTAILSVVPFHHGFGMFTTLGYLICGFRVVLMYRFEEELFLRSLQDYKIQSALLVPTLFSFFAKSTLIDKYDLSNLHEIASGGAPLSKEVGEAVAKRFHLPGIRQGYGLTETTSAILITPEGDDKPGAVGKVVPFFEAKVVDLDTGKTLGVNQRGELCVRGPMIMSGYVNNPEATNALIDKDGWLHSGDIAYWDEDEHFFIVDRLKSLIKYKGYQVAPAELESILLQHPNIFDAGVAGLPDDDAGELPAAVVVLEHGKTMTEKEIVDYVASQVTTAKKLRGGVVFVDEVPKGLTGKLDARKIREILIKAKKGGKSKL
#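 Biochemical qHTS of compounds, final roughly 60 µM downward over six points, against 10 nM purified firefly luciferase using Km concentrations of substrates (10 uM D-luciferin, 10 uM ATP) in Tris acetate pH 7.5 buffer; luminescence output.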
# * marks the source's active call; other numbers are inactive results; u = inconclusive; x = not tested or not shown; ! = not confirmed by another sample; [ ] = another dose, or the depositor's remark. Calls follow the shape of the dose curve; as a rule, active = well fitted curve in the direction sought with a large enough effect; inconclusive = small, poorly fitted or top-dose-only effect, or another doubt; inactive = no such curve, though single readings can be large; an effect the other way counts as inactive or inconclusive. Potency is read from the fitted curve at half-maximal effect.
SMILES,Luc counter,SMN2 splice up,Rab9 promoter act,NPC1 prom act,FLuc modulator
COc1ccc(CNC(=O)CCn2nc(C)c3c(C)n(-c4ccccc4)nc3c2=O)cc1OC,x,x,x,x,3.6%
COc1cccc(NC(=O)CN(C)C(=O)c2cc3ccccc3cc2OC)c1,x,x,-2.6%,-3.5%,3.0%
Oc1ccccc1/C=N/Nc1cccc2cccnc12,-17.4%,u,13.1%,u,1.51µM*
Cn1c(N)c(C(=O)/C=C/c2ccccc2)c(=O)[nH]c1=O,x,x,u,u,16.9µM*
CCc1ccccc1-n1c(SCC(=O)Nc2ccc3c(c2)OCCO3)nc2[nH]ncc2c1=O,7.7%,-15.7%,5.2%,0.5%,16.9µM*
Cc1ccccc1OCC(=O)Nc1cc(-c2cccc(Br)c2)nn1-c1ccccc1,x,x,x,x,6.2%
Cc1ccc(/C=C/c2nc3ccccc3s2)s1,u,-18.2%,u,15.3%,0.301µM*
COc1cc(C(=O)OCC(=O)c2cc(C)n(CC3CCCO3)c2C)cc(OC)c1C (configuration not stated),x,x,5.3%,3.3%,16.9µM*
COc1ccc(/C=C/C(=O)c2ccccc2)c(OC)c1,-16.8%,u,1.78µM*,3.16µM*,2.39µM*
Cc1ccccc1NC(=O)Nc1csc2c1CCCC2,x,5.3%,x,x,u
Cc1ccsc1/C=N/N=C1\C(=O)Nc2ccccc21,-1.3%,0.5%,23.3%,u,u
Cc1nc2cc(NC(=O)Nc3ccc(Br)cc3)ccc2o1,-1.1%,11.2µM*,0.501µM*,1.78µM*,2.39µM*
Cn1c(Sc2ccc(-c3cccnc3)n2C)ccc1-c1cccnc1,-4.9%[7.66 µM],-7.6%[9.22 µM],x,x,x
CCOCCc1nnc(NC(=O)C(=O)c2cc(C)n(-c3cccc(Cl)c3)c2C)s1,x,x,x,x,2.0%
O=C(Nc1ccc(Br)cc1)NC1CCCCCCC1,x,x,3.98µM*,2.24µM*,6.75µM*
Cn1cnnc1SCC(=O)Nc1ccc(N2CCCCC2)cc1,x,x,15.1%,16.6%,13.5µM*
O=C(N/N=C1\CCc2ccccc21)c1ccccc1O,10µM*,1.12µM*,0.794µM*,0.631µM*,1.69µM*
Cc1ccc(-n2nc(C)c3c(C)cc(=O)n(CC(=O)Nc4cc(Cl)ccc4C)c32)cc1,x,x,x,x,-3.0%
COc1cccc(NC(=O)C(=O)N2CCOCC2)c1,u,12.6µM*,u,24.4%,19µM*
COc1ccccc1-c1cc(C(=O)NC(C)c2ccccc2)no1 (configuration not stated),x,x,7.6%,0.9%,-23.0%
COc1ccc(NC(=O)CSc2nncn2C)cc1,x,x,-9.3%[1.84 µM],0.4%,-3.6%
O=C(CS(=O)(=O)c1ccccc1)Nc1ncc([N+](=O)[O-])s1,x,x,0.3%,-5.2%,6.2%
Cc1ccc(OCCn2cnc3ccccc3c2=O)c([N+](=O)[O-])c1,-4.0%,15.8µM*,1.78µM*,2.82µM*,u
S=C(NCCc1ccccc1)NCCc1ccccc1,-5.7%,12.6µM*,4.47µM*,4.47µM*,15.1µM*
COc1cc(OC)c(C(=O)Nc2ccc3ccccc3c2)cc1OC,x,x,2.51µM*,u,4.78µM*
SMILES,Luc counter,SMN2 splice up,Rab9 promoter act,NPC1 prom act,FLuc modulator
O=C(Nc1sc2c(c1C(=O)O)CCCCC2)c1ccco1,-1.5%,11.2µM*,u,2.82µM*,4.26µM*
CC(C)=N[C@H](C(=O)O)C(C)(C)S,-0.4%[7.66 µM],-15.0%[9.22 µM],x,x,x
Cn1nc(C(=O)OCC(=O)c2ccc(Br)cc2)c2ccccc2c1=O,x,x,0.5%,0.7%,0.4%
CC(=O)c1ccc(NC(=O)C2CCN(c3nnc(C)c4c(C)n(-c5ccccc5)nc34)CC2)cc1,x,x,x,x,-15.9%
O/C(=C\c1ccc2ccccc2n1)c1ccc(O)cc1O,-19.0%,8.91µM*,2.24µM*,1.12µM*,1.51µM*
O=C(N/N=C\c1c(O)ccc2ccccc12)c1ccc(O)cc1,x,x,2.7%,-41.3%,12µM*
O=C(O)C[C@H](Cc1ccc2c(c1)OCO2)C(=O)O,-3.7%[7.66 µM],-24.5%[9.22 µM],x,x,x
Cc1c2cnn(CC(=O)Nc3ccc(F)cc3F)c(=O)c2c(C)n1Cc1cccc(Cl)c1,x,1.4%,x,x,-7.3%
O=C(NC(C(=O)N/N=C/c1ccccc1)c1n[nH]c(=O)c2ccccc12)c1ccccc1 (configuration not stated),x,x,u,-0.4%,19µM*
COc1ccc(-n2nc3cc(C)c(NC(=O)c4ccc(-c5ccc(Br)cc5)o4)cc3n2)cc1,x,0.6%,x,x,u
Cc1ccc(-n2c(=O)c3sccc3n(Cc3cc(=O)n4ccccc4n3)c2=O)cc1F,-3.5%,4.7%,-0.9%,-1.9%,-0.4%
Cc1ccc(CNC(=O)CCCn2c(=O)[nH]c3ccc(Br)cc3c2=O)cc1,x,18.0%,x,x,7.3%
Nc1ccc2nc(C(F)(F)F)[nH]c2c1,-1.1%,-2.1%,0.8%,-2.0%,-2.1%
COc1ccccc1C1=Nn2c(nc3sc(C(=O)Nc4ccccc4Cl)c(C)c3c2=O)SC1,x,x,x,x,-8.2%
CCCc1c(C)c2ccc(OCC(C)=O)cc2oc1=O,-6.5%,22.6%,u,u,u
Cc1ccc(C)c(NS(=O)(=O)c2cc(C(=O)O)ccc2Cl)c1,-0.8%,x,x,x,x
CCCC(=O)Nc1ccc(NC(=O)C2CC2)cn1,0.2%,13.6%,10.0%,9.4%,-0.3%
Cc1ccc(NC(=O)/C=C2\NC(=O)CS2)cc1,x,x,3.16µM*,3.55µM*,7.57µM*
C=C(C)C1CC=C(C)/C(=N/NC(=O)c2ccccc2[N+](=O)[O-])C1 (configuration not stated),-2.2%,-33.4%,-0.3%,-0.9%,u
O=C(N/N=C/c1ccnc2ccccc12)c1ccccc1O,x,x,7.8%,14.5%,10.7µM*
CCOc1ncccc1C(=O)OCc1ccc(Cl)cc1,2.8%,4.5%,-2.6%,4.8%,u
COc1cccc(NC(=O)c2cc3ccccc3cc2OC)c1,x,x,12.7%,2.1%,9.53µM*
COCCCn1cnc2c(c1=O)c1nc3ccccc3nc1n2-c1ccccc1,-2.4%,-6.7%,1.8%,1.2%,2.4%
COc1ccc(Cn2ccc3nc(C)c(C(=O)Nc4ccc(OC)cc4OC)cc3c2=O)cc1,x,x,x,x,1.2%
Cc1sc(NC(=O)c2cccc(N3C(=O)CCC3=O)c2)nc1-c1ccccc1,x,x,0.2%,12.0%,4.78µM*
SMILES,Luc counter,SMN2 splice up,Rab9 promoter act,NPC1 prom act,FLuc modulator
CC(=O)OCC(=O)N1N=C(c2ccc3ccccc3c2)CC1c1ccccc1 (configuration not stated),3.0%,22.2%,3.16µM*,u,-11.5%
CCCCOc1ccc(S(=O)(=O)Nc2cccc(-c3ccc(N4CCOCC4)nn3)c2)cc1,x,x,x,x,13.5µM*
COc1ccc(-c2nn(-c3ccccc3)cc2/C=N/Nc2cccc(C(=O)O)c2)cc1,0.0%,25.3%,u,u,10.7µM*
COc1cc(NC(=O)c2cc3nc(C)cc(C)n3n2)c(OC)cc1Cl,1.9%,11.2µM*,1.26µM*,2.51µM*,3.01µM*
COc1ccccc1C(=O)N/N=C/c1ccc2c(c1)OCO2,x,x,u,2.82µM*,10.7µM*
Fc1ccc(-c2nc(-c3cccs3)no2)cc1,x,x,1.78µM*,2µM*,1.35µM*
